The values that follow come from PubChem BioAssay (NCI).

Structures are written as SMILES. About 79,000 compounds went through this panel and 15% of them were active in at least one assay; those are over-represented in the sample as a whole. Values without a mark were called inactive. The source made the active and inactive calls. No stated cut-off is given here; in the data, active means growth inhibition above about 70%; inactive means the rest.

Assay [1] can be described thus: NCI Yeast Anticancer Drug Screen. Data for the rad50 strain (AID 155).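 Further: 0% = growth of vehicle-only cultures of the same strain.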 As to conditions: S. cerevisiae rad50 strain growth inhibition, active compounds read high. The essentials:
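Growth of the mutant yeast was measured after compound exposure and referenced to vehicle-treated cultures.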

The nature of assay [2]: NCI Yeast Anticancer Drug Screen. Data for the mec2-1 strain (AID 157). The note with it: S. cerevisiae mec2-1 strain, active compounds read high. The essentials:
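Strain: mec2-1 (DNA repair/cell cycle alteration). Compound exposure, then growth measured; inhibition expressed relative to vehicle.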

Assay [3] can be described thus: NCI Yeast Anticancer Drug Screen. Data for the sgs1 mgt1 strain (AID 161).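 Further: 0% = growth of cultures given vehicle only.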 As to conditions: S. cerevisiae sgs1 mgt1 strain, active compounds read high. The essentials: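 Test agents were incubated with a DNA-repair-mutant yeast strain. Growth was then read and compared against vehicle-treated controls.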
The nature of assay [4]: NCI Yeast Anticancer Drug Screen. Data for the cln2 rad14 strain (AID 165).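 Further: 0% = growth equal to vehicle treated cultures.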 The note with it: S. cerevisiae cln2 rad14 strain, active compounds read high. The essentials: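 Compounds are applied to the cln2 rad14 yeast strain, and growth is then compared with that of vehicle-treated cultures to give inhibition.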
A short description of assay [5]: NCI Yeast Anticancer Drug Screen. Data for the bub3 strain (AID 167). As to conditions: S. cerevisiae bub3 mutant strain, active compounds read high. The essentials:
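Whole-cell yeast assay. The mutant strain was incubated with compounds, and growth inhibition was determined by comparison with vehicle-treated cells.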

Assay [6] is described as follows: NCI Yeast Anticancer Drug Screen. Data for the mlh1 rad18 strain (AID 175). The note with it: S. cerevisiae mlh1 rad18 strain growth inhibition, active compounds read high. The essentials:
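Read-out is yeast growth inhibition, calculated against vehicle-only controls. The compound was applied to a strain engineered with DNA damage repair alterations.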

Setting [7] is: at 5.0 µM (retest, dose inferred, filed as 0.5).
Setting [8] is: at 50.0 µM (retest, dose inferred, filed as 5.0).

Turning to `CC(C)c1ccc(C(C)C)c(O)c1O`, the growth inhibition in assay [1] (setting [7]) is 13%; in assay [1] (setting [8]) it was 72% (active); in assay [1] (at 50.0 µM) it was 82% (active); in assay [2] (setting [7]), 24%; in assay [2] (setting [8]), 73% (active); in assay [2] (at 50.0 µM), 87.3% (active). Further, the growth inhibition in assay [3] (setting [7]) was 22%; in assay [3] (setting [8]) it was 79% (active); in assay [3] (at 50.0 µM), 88% (active); in assay [4] (setting [7]), 21%; in assay [4] (setting [8]), 63%; in assay [4] (at 50.0 µM), 53.2%. The growth inhibition in assay [5] (setting [7]) was 7%; in assay [5] (setting [8]), 67%; in assay [5] (at 50.0 µM) it was 87.2% (active); in assay [6] (setting [7]), 7%; in assay [6] (setting [8]), 94% (active); in assay [6] (at 50.0 µM) it was 69.8%.

For the compound `Cc1ccc(NC(=S)SCc2ccc3c(c2)OCO3)cc1Br`, the growth inhibition in assay [1] (setting [7]) is 46%; in assay [1] (setting [8]), 96% (active); in assay [1] (at 50.0 µM), 89.8% (active); in assay [2] (setting [7]), 29%; in assay [2] (setting [8]) it was 98% (active); in assay [2] (at 50.0 µM), 91.8% (active). Besides, the growth inhibition in assay [3] (setting [7]) was 55%; in assay [3] (setting [8]), 98% (active); in assay [3] (at 50.0 µM) it was 91.9% (active); in assay [4] (setting [7]), 52%; in assay [4] (setting [8]), 98% (active); in assay [4] (at 50.0 µM), 88.5% (active). The growth inhibition in assay [5] (setting [7]) is 58%; in assay [5] (setting [8]), 99% (active); in assay [5] (at 50.0 µM), 91% (active); in assay [6] (setting [7]), 36%; in assay [6] (setting [8]), 97% (active); in assay [6] (at 50.0 µM), 89.8% (active).

`Cc1cc(N(CCOS(C)(=O)=O)CCOS(C)(=O)=O)ccc1C=Nc1ccc(-c2csc(-c3ccc(Br)cc3)n2)cc1`: the growth inhibition in assay [1] (setting [7]) was 49%; in assay [1] (setting [8]), 91% (active); in assay [1] (at 50.0 µM) it was 95.5% (active); in assay [2] (setting [7]), 47%; in assay [2] (setting [8]) it was 95% (active); in assay [2] (at 50.0 µM), 94.2% (active). For the same compound, the growth inhibition was 48% in assay [3] (setting [7]); 95% (active) in assay [3] (setting [8]); 81.9% (active) in assay [3] (at 50.0 µM); 37% in assay [4] (setting [7]); 88% (active) in assay [4] (setting [8]); 89.5% (active) in assay [4] (at 50.0 µM). Further, the growth inhibition in assay [5] (setting [7]) was 11%; in assay [5] (setting [8]) it was 85% (active); in assay [5] (at 50.0 µM), 76.9% (active); in assay [6] (setting [7]), 88% (active); in assay [6] (setting [8]) it was 96% (active); in assay [6] (at 50.0 µM), 96.7% (active).

Turning to `COc1ccc2c(c1)CCC(N1CCCC(O)C1)C2` (stereo not given), the growth inhibition in assay [1] (setting [7]) is 13%; in assay [1] (setting [8]), 98% (active); in assay [1] (at 50.0 µM), 48.9%; in assay [2] (setting [7]), 12%; in assay [2] (setting [8]), 99% (active); in assay [2] (at 50.0 µM), 56%. Further, the growth inhibition in assay [3] (setting [7]) is 12%; in assay [3] (setting [8]), 98% (active); in assay [3] (at 50.0 µM) it was 87.2% (active); in assay [4] (setting [7]) it was 25%; in assay [4] (setting [8]), 99% (active); in assay [4] (at 50.0 µM) it was 23.2%. Besides, the growth inhibition in assay [5] (setting [7]) is 11%; in assay [5] (setting [8]), 99% (active); in assay [5] (at 50.0 µM) it was 91.2% (active); in assay [6] (setting [7]), 14%; in assay [6] (setting [8]), 98% (active); in assay [6] (at 50.0 µM), 71.4% (active).

`CCCCCCCCCCCCNCCNCCN`: the growth inhibition in assay [1] (setting [7]) is 99% (active); in assay [1] (setting [8]), 95% (active); in assay [1] (at 50.0 µM) it was 86.7% (active); in assay [2] (setting [7]) it was 99% (active); in assay [2] (setting [8]), 100% (active); in assay [2] (at 50.0 µM), 89.7% (active). Moreover, the growth inhibition was 25% in assay [3] (setting [7]); 96% (active) in assay [3] (setting [8]); 91% (active) in assay [3] (at 50.0 µM); 84% (active) in assay [4] (setting [7]); 97% (active) in assay [4] (setting [8]); 85.6% (active) in assay [4] (at 50.0 µM). The growth inhibition in assay [5] (setting [7]) was 61%; in assay [5] (setting [8]), 96% (active); in assay [5] (at 50.0 µM) it was 89% (active); in assay [6] (setting [7]) it was 100% (active); in assay [6] (setting [8]), 100% (active); in assay [6] (at 50.0 µM) it was 86.6% (active).

Consider `COc1ccc2c(c1)CCCN2S(=O)(=O)c1ccc(N)cc1`, for which the growth inhibition in assay [1] (setting [7]) was -1%; in assay [1] (setting [8]) it was 18%; in assay [1] (at 50.0 µM), 45.5%; in assay [2] (setting [7]) it was -3%; in assay [2] (setting [8]), 5%; in assay [2] (at 50.0 µM), 27.1%. The growth inhibition in assay [3] (setting [7]) was -2%; in assay [3] (setting [8]) it was 16%; in assay [3] (at 50.0 µM), 36.8%; in assay [4] (setting [7]), 0%; in assay [4] (setting [8]) it was 13%; in assay [4] (at 50.0 µM), -6.65%. Further, the growth inhibition is 3% in assay [5] (setting [7]); 49% in assay [5] (setting [8]); 32.2% in assay [5] (at 50.0 µM); -2% in assay [6] (setting [7]); 12% in assay [6] (setting [8]); 47% in assay [6] (at 50.0 µM).

With `Cc1ccc(S(=O)(=O)CC2COC(CS(=O)(=O)c3ccc(C)cc3)CO2)cc1` (stereo not given), the growth inhibition in assay [1] (setting [7]) is 2%; in assay [1] (setting [8]), 3%; in assay [1] (at 50.0 µM), -14.7%; in assay [2] (setting [7]) it was 1%; in assay [2] (setting [8]), 6%; in assay [2] (at 50.0 µM) it was 33.7%. Moreover, the growth inhibition in assay [3] (setting [7]) is 10%; in assay [3] (setting [8]) it was -6%; in assay [3] (at 50.0 µM), 3%; in assay [4] (setting [7]), 8%; in assay [4] (setting [8]), 5%; in assay [4] (at 50.0 µM), 33.1%. In addition, the growth inhibition was 2% in assay [5] (setting [7]); 11% in assay [5] (setting [8]); 66.4% in assay [5] (at 50.0 µM); -2% in assay [6] (setting [7]); 1% in assay [6] (setting [8]); 28.8% in assay [6] (at 50.0 µM).

Take `CC(C)(C)c1ccc(Br)c(CCC(=O)NO)c1`: the growth inhibition was -2% in assay [1] (setting [7]); 94% (active) in assay [1] (setting [8]); 97% (active) in assay [1] (at 50.0 µM); -1% in assay [2] (setting [7]); 98% (active) in assay [2] (setting [8]); 98.6% (active) in assay [2] (at 50.0 µM). Besides, the growth inhibition was -15% in assay [3] (setting [7]); 96% (active) in assay [3] (setting [8]); 97% (active) in assay [3] (at 50.0 µM); -3% in assay [4] (setting [7]); 91% (active) in assay [4] (setting [8]); 98.7% (active) in assay [4] (at 50.0 µM). The growth inhibition is -1% in assay [5] (setting [7]); 96% (active) in assay [5] (setting [8]); 97.7% (active) in assay [5] (at 50.0 µM); 9% in assay [6] (setting [7]); 98% (active) in assay [6] (setting [8]); 97.8% (active) in assay [6] (at 50.0 µM).

As for `CC(C)NCCCNc1nc(NCCCNC(C)C)c2nc(-c3ccccc3)c(-c3ccccc3)nc2n1`, the growth inhibition was 4% in assay [1] (setting [7]); 82% (active) in assay [1] (setting [8]); 52% in assay [1] (at 50.0 µM); 1% in assay [2] (setting [7]); 88% (active) in assay [2] (setting [8]); 58.7% in assay [2] (at 50.0 µM). The growth inhibition in assay [3] (setting [7]) is -2%; in assay [3] (setting [8]), 86% (active); in assay [3] (at 50.0 µM) it was 53.4%; in assay [4] (setting [7]), -3%; in assay [4] (setting [8]) it was 56%; in assay [4] (at 50.0 µM), 55.8%. Besides, the growth inhibition in assay [5] (setting [7]) was 0%; in assay [5] (setting [8]), 35%; in assay [5] (at 50.0 µM), 50.1%; in assay [6] (setting [7]), 2%; in assay [6] (setting [8]), 90% (active); in assay [6] (at 50.0 µM), 57.2%.

Take `Cc1cc2c(c([N+](=O)[O-])c1C)C(=O)C(Br)=C(N)C2=O`: the growth inhibition in assay [1] (setting [7]) was 95% (active); in assay [1] (setting [8]), 98% (active); in assay [1] (at 50.0 µM), 93.5% (active); in assay [2] (setting [7]), 79% (active); in assay [2] (setting [8]), 99% (active); in assay [2] (at 50.0 µM), 97.8% (active). Also, the growth inhibition is 96% (active) in assay [3] (setting [7]); 17% in assay [3] (setting [8]); 98.8% (active) in assay [3] (at 50.0 µM); 45% in assay [4] (setting [7]); 98% (active) in assay [4] (setting [8]); 98.3% (active) in assay [4] (at 50.0 µM). Further, the growth inhibition in assay [5] (setting [7]) was 87% (active); in assay [5] (setting [8]) it was 96% (active); in assay [5] (at 50.0 µM), 94% (active); in assay [6] (setting [7]) it was 93% (active); in assay [6] (setting [8]), 99% (active); in assay [6] (at 50.0 µM), 98% (active).
